Source: PubChem BioAssay
A3A deaminase = APOBEC3A ssDNA deaminase inhibitors, primary screen, selectivity assay for APOBEC3G inhibitor project, biochemical, FAM/TAMRA oligo cleavage fluorescence; AID 493011, 2011; recombinant A3A, FAM/TAMRA ssDNA deamination fluorescence; actives 0.41% (n = 330,000); DNA dC->dU-editing enzyme APOBEC-3A (Homo sapiens), P31941; inhibition, % at 20 µM;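 active means at least 40% inhibition at 20 µM here, with at most 30% in a related deaminase screen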;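 further: plate controls were A3A with DMSO for no effect and wells lacking A3A enzyme for full effect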
Target sequence (P31941 whole entry, looked up): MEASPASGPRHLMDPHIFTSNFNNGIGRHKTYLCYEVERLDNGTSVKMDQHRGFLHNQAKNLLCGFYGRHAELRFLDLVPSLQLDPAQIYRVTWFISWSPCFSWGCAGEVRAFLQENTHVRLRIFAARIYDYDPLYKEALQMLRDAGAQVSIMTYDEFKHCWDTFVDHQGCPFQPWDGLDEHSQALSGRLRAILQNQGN
H9c2 TAG inh = inhibitors of triacylglycerol accumulation, primary screen, cell-based, uHTS, fluorescence, H9c2; AID 651582, 2012; inhibition, % at 12.5 µM; H9c2 cells, Nile Red lipid (TAG) fluorescence; cells loaded with 200 µM oleic acid; actives 0.66% (n = 230,000);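 active means pattern-corrected inhibition of lipid staining of at least 50% with the nuclear-stain viability signal not falling by more than 50%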;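 further: 0% = DMSO wells and 100% = triacsin C control wells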
Cardio protect = cardioprotection against H2O2-induced cell death, primary screen, uHTS, H9c2 cells, ATPLite luminescence | protection from H2O2 cell death, % at 20 µM | actives 0.63% (n = 360,000) | H9c2 cardiomyocytes, H2O2 injury protection, 2 h;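 active means compounds giving at least 50% protection of heart cells from peroxide-induced death in the single-dose screen, raw or plate-pattern-corrected value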;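 further: 0% = DMSO wells with peroxide and 100% = DMSO wells without peroxide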
PfGluPho inh = PfG6PD enzyme inhibitors, primary screen, biochemical, fluorescence intensity, uHTS | glucose-6-phosphate dehydrogenase-6-phosphogluconolactonase (Plasmodium falciparum 3D7) | PfGluPho enzyme, NADPH resazurin-diaphorase fluorescence | inhibition, % at 20 µM | actives 0.78% (n = 350,000) | AID 504690, 2011;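 active means inhibition reaching at least a set limit at 20 µM in the primary screen, cut at about 59% in these data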;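 further: 0% = DMSO wells with substrate and 100% = DMSO wells lacking glucose-6-phosphate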
APOBEC3G inh = APOBEC3G DNA deaminase inhibitors, primary screen, biochemical, fluorescence, single-stranded DNA substrate, uHTS; DNA dC->dU-editing enzyme APOBEC-3G (Homo sapiens), Q9HC16; recombinant A3G, ssDNA deamination FAM/TAMRA fluorescence; inhibition, % at 20 µM; actives 0.28% (n = 330,000);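 active means inhibition of at least 40% at 20 µM, with no more than 30% in the related APOBEC3A deaminase screen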;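 further: plate controls were DMSO wells with A3G for no effect and wells lacking A3G enzyme for full effect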
Target sequence (Q9HC16 whole entry, looked up): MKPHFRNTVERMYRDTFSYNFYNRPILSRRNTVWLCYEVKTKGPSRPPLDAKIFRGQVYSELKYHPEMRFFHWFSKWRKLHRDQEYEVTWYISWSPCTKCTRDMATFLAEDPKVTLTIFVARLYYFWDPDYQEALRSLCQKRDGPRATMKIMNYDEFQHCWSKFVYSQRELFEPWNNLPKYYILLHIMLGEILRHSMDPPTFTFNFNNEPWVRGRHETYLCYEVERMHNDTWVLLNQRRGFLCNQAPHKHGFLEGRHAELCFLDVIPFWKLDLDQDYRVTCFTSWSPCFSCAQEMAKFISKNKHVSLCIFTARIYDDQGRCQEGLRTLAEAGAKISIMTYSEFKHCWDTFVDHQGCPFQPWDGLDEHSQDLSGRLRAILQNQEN
NadD inh = inhibitors of S. aureus NadD, primary screen, biochemical, colorimetric, uHTS | Nicotinate-nucleotide adenylyltransferase NadD (Staphylococcus aureus N315) | actives 0.78% (n = 360,000) | inhibition, % at 20 µM | purified NadD enzyme, colorimetric absorbance read-out; in the data active means inhibition above about 26%
PfGluPho conf = PfG6PD inhibitors, hit retest, confirmation, biochemical, fluorescence intensity, single concentration; inhibition, % at 20 µM; actives 34% (n = 2,400); shares compounds with PfGluPho inh; recombinant PfGluPho, NADPH-diaphorase-resazurin fluorescence; AID 504753, 2011;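 active means inhibition of at least 50% at 20 µM in any single replicate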;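 further: 0% = DMSO with substrate and 100% = DMSO lacking glucose-6-phosphate substrate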
Diaph ctr 10uM = diaphorase inhibitors and chemical oxidizers, confirmation, counter-screen for P. falciparum G6PD inhibitor project, biochemical, fluorescence intensity, 10 µM NADPH | inhibition, % at 20 µM | shares compounds with PfGluPho inh | AID 504862, 2011 | diaphorase-coupled resazurin reduction, NADPH 10 uM | actives 39% (n = 820);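 active means average inhibition reaching 50% or more with the compound at 20 µM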;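 further: resorufin red fluorescence formed as diaphorase reduces resazurin using NADPH; 0% = DMSO with enzyme and 100% = DMSO without enzyme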
Diaphorase 30uM = diaphorase inhibitors and chemical oxidizers, confirmation, counter-screen for P. falciparum G6PD inhibitor project, biochemical, fluorescence intensity, 30 µM NADPH | actives 29% (n = 820) | shares compounds with PfGluPho inh | Diaphorase/resazurin coupled assay, resorufin fluorescence | inhibition, % at 20 µM;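 active means inhibition averaging 50% or more, tested at 20 µM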;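 further: 0% = DMSO with enzyme and 100% = DMSO wells lacking diaphorase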
Numbers without * were called inactive; . = no result shown. Sampled rows, rich in hits. Any-hit rate of the full collection: about 2.9%.

SMILES	A3A deaminase	H9c2 TAG inh	Cardio protect	PfGluPho inh	APOBEC3G inh	NadD inh	PfGluPho conf	Diaph ctr 10uM	Diaphorase 30uM
S=C(Nc1ccc(Cl)cc1)Nc1cccc2cnccc12	-2	.	-12	75*	-9	5	-8	.	.
COc1ccc(N=C2C(=S)N(c3ccc(OC)cc3)C(=NS(=O)(=O)c3ccccc3)N2c2ccccc2)cc1	.	-12	-17	84*	.	18	68*	-26	-16
C=CCn1cc(/C=C/c2cc[n+](C)cc2)c2ccccc21	38	.	-14	5	-16	15	.	.	.
Nc1ccc2nc(-c3ccccc3)[nH]c2c1	-7	-1	6	10	-7	-1	.	.	.
COc1ccc(-n2sc3ccccc3c2=O)cc1	.	32	-34	125*	.	-4	109*	-26	-12
COc1cc(CNn2c(C)n[nH]c2=S)cc(Br)c1OCc1ccc(F)cc1	-3	.	0	70*	-14	-3	33	.	.
CCn1c2ccccc2nc2cc3c(cc21)c(Cl)c(=O)c1ccccc13	.	11	-11	94*	.	6	40	.	.
CCCCNC(=O)c1c(N)[nH]c(C(=O)c2ccccc2)c1-c1ccccn1	.	.	.	.	.	2	.	.	.
CN1CC2=Cc3ccccc3OC23Oc2ccccc2C=C3C1	2	10	-6	120*	-1	-2	90*	86*	75*
CCOC(=O)c1c(NC(=O)CCCC(=O)O)sc2c1CCC2	0	-5	-2	-24	-1	7	.	.	.
C(=C\c1nnc2c3ccccc3ncn12)/c1ccccc1	.	.	2	1	.	3	.	.	.
COc1ccc(OC)c(C2CC(=O)N3CN(c4cccc(Cl)c4)CSC3=C2C#N)c1 (stereo unspecified)	0	7	3	56	39	7	.	.	.
Cc1cc2ncn(/N=C/c3ccc(-c4ccccc4)o3)c2cc1C	-3	.	17	73*	-12	3	-23	.	.
O=C(Nc1ccc2nc(-c3ccco3)c(-c3ccco3)nc2c1)NC1CC1	101	9	6	82*	92	28*	32	.	.
CN1/C(=C/C(=O)COC(=O)C2COc3ccccc3O2)C(C)(C)c2ccccc21 (stereo unspecified)	.	-12	-7	22	.	-8	.	.	.
CCN(CC)c1ccc(C(=C2C=CC(=[N+](CC)CC)C=C2)c2ccc(N(CC)CC)cc2)cc1	.	136	-27	92*	.	6	85*	35	22
O=C1NC[C@@H](CCCCN2CCN(CCC3CCCCC3)C(=O)C2=O)N(CC2CCCCC2)C1=O	.	.	.	.	.	14	.	.	.
C/C(=N\NC(=O)c1cc(C)nc2ccccc12)c1ccccn1	1	4	25	-12	-5	5	.	.	.
COC(=O)c1ccccc1N/C=C1\CCc2c(c(C)nn2-c2ccccn2)C1=O	0	-1	10	74*	33	7	64*	12	-4
CCOc1cc(N2CCOCC2)c(OCC)cc1NC(=O)Cn1cnnn1	3	5	7	7	-7	9	.	.	.
CC1(C(=O)NS(=O)(=O)c2cccc(Cl)c2)CCN1C(=O)c1ccccc1 (stereo unspecified)	.	10	-4	.	.	0	.	.	.
O=C(CSc1nc2ccc(Cl)cc2[nH]1)Nc1ccc2[nH]c(=O)[nH]c2c1	-5	-1	4	60*	-9	2	24	.	.
CCOC(=O)C1=C(COC(=O)c2cccc(Br)c2)NC(=O)NC1C (stereo unspecified)	4	12	-1	-3	1	2	.	.	.
O=C(Cc1ccc(NS(=O)(=O)c2ccc(Cl)c(Cl)c2)cc1)NCCN1CCOCC1	1	-16	5	1	2	-3	.	.	.
S=C(Nc1ccc(Oc2ccccc2)cc1)NC1CCCCCC1	.	-6	-17	-9	.	4	.	.	.
SMILES	A3A deaminase	H9c2 TAG inh	Cardio protect	PfGluPho inh	APOBEC3G inh	NadD inh	PfGluPho conf	Diaph ctr 10uM	Diaphorase 30uM
COc1ccc(S(=O)(=O)N2CCC(Nc3ccccc3Cl)CC2)cc1	34	5	-4	-17	0	3	.	.	.
Cc1ccc(/C=N/NC(=O)CCCOc2ccc(Cl)cc2Cl)cc1	1	.	0	67*	1	-10	35	.	.
N#Cc1c(-c2ccco2)c2c([nH]c1=S)CCCC2	32	1	1	71*	43	24	34	.	.
Cc1ccc(NC(=O)c2ccc3ccccc3n2)cc1S(=O)(=O)N1CCOCC1	-2	3	8	31	-5	-4	.	.	.
COc1ccc(NC(=O)c2ccc(OC(F)F)cc2)cc1Cl	-1	.	-15	85*	-6	-2	2	.	.
N#CC1=C2SCN(Cc3ccco3)CN2C(=O)CC1c1c(F)cccc1Cl (stereo unspecified)	-1	6	16	66*	2	5	22	.	.
O=C(CCS(=O)(=O)Cc1ccccc1F)NCCc1ccc(Cl)cc1	-1	.	6	-5	-2	-6	.	.	.
COc1ccc(CNC(=O)c2sc(=S)n(-c3ccccc3)c2N)cc1	-2	-41	1	61*	31	1	41	.	.
O=S1(=O)c2ccc(Br)cc2N2CCC[C@H]2CN1Cc1ccccc1	3	-37	-6	73*	6	1	8	.	.
C#CCOCCOCCOCCNc1nc(N2CCN(C(=O)[C@H](CCCCN)n3cc([C@@H](N)C(C)CC)nn3)CC2)nc(N2CCN(C(=O)[C@H](Cc3cc4ccccc4[nH]3)n3cc([C@@H](N)C(C)CC)nn3)CC2)n1 (stereo partly specified)	-4	-27	-2	61*	-8	6	37	.	.
O=C(CSc1nnc(-c2ccccn2)o1)Nc1ccccc1Cl	0	.	-2	-23	-7	1	.	.	.
CC(OC(=O)c1cc(O)c2ccccc2c1O)C(=O)Nc1ccc(C(N)=O)cc1 (stereo unspecified)	0	-24	-19	72*	-3	11	33	.	.
CCOC(=O)[C@H]1[C@H]2COc3cc(OC)ccc3[C@@H]2N2C(=O)[C@@H](CO)NC(=O)[C@@]12C	-1	.	.	.	-3	.	.	.	.
O=S1(=O)c2ccc(Br)cc2N2CCC[C@@H]2CN1C1CC1	.	-17	-8	-4	.	-2	.	.	.
COc1ccc(NC(=O)n2ncc3c(C)cccc32)cc1	2	.	-11	69*	-1	-7	20	.	.
